For the test, the system named is VDR:RXRa (NR concentration 270 nM, RXRa partner concentration 90 nM). Kind of test: PBM binding z-score (relative to random genomic background probes); higher = stronger binding; sequences stand for … in GC…GCGATTGACAGCGTAGAATGAAGG
How it is done:
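Protein-binding microarray (Agilent 4x180K custom design, double-stranded 60-nt probes: 5' GC cap, 34-nt variable region, 24-nt constant primer region; full probe sequence given). Purified or IVT nuclear receptor:RXRα heterodimers (3:1 NR:RXRα, mostly 270:90 nM) or homodimers were incubated for 1 h in PBS with 2% milk and no ligand, then detected with Alexa488 antibodies. Fluorescence from o1-orientation probes (~5 replicates averaged) was converted to z-scores against 500 random hg19 background probes. Variable regions are seed direct-repeat (DR0–DR5) sites, all their single-nucleotide variants and half-site ablations.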
ACAGACAGTTGAGTGAAGGTAACTCAGCTGGACG: the PBM binding z-score was -0.356.
Turning to TATACAGGGTCAAAGTCCAGAGTACGAATGTCGA, the PBM binding z-score turned out to be 5.09.
In turn, TCTTGTAGATCAAGCAGGTTAAGATAGCCTGAGT showed a PBM binding z-score of 0.573.
CGAACTAGGTCATTGGCAGGACAGTGAATAGTAA gave a PBM binding z-score of 2.07.
For the sequence CCTGCTAGGTCACGGTCAGCTAATCTACAGTATG, the PBM binding z-score was found to be 2.5.
AGAATGAGGTTACAAAAGATCAGGGAAACGCTTG displayed a PBM binding z-score of 1.24.
For the sequence CGAAGTAGGTCATCCAGGACAGTGAATACATTGA, the PBM binding z-score was 5.12.
ATCGAAAGGTCGTGAGTTGAGTATACAGAAAGGC showed a PBM binding z-score of 3.51.
Sequence CCGACTGGGGCAATGGTTACCATACTCAGTACGA came in with a PBM binding z-score of -0.604.
Take CGAAGGAGGGCATGAGTTGATAGCAAATGCCGAT: the PBM binding z-score was found to be 0.513.
CGTCCAAGGTCAAGGACAGTGAAAGAGACTCGAA gave a PBM binding z-score of 3.75.
TCTGCTAGGTCGGTTGGTCAGCTAACGAGCTGCC came in with a PBM binding z-score of -0.462.
CCTTACGGGTCACGAGGTTATGGCACGACGAGCG: the PBM binding z-score worked out at 4.99.
Regarding ATCTCTAGGTAACAAGTTTAGTGAAAGAGAGGAC, the PBM binding z-score came to 0.823.
TCATATAGGTAAATGTGAAAGTCGAACGATATGA came in with a PBM binding z-score of 0.491.
ATCTATAGGTAAGACTCAGTTCAGTGAAGAACGC registered a PBM binding z-score of 0.866.
In turn, GCTACTAGTTGAAAGGGCAACCGAATGATTCTCG returned a PBM binding z-score of 0.234.
Then ATACCAAGTTGATCGTGAGGTCGTTGATACTAAC, with 2.68; and AATACAGGGTCATCGTAGACCAGAGTACGCACAG, with 5.04; and CTCGAAAGGTCGGTTGAGGTGATTATACGGATAA, with 3.1.
With TCATATAGGCAAACAGGTGAAAGTCCGTAAGTTA, the PBM binding z-score came to 0.719.
The result for ATCTCTAGGTAACCAAGGTCAGTGAATGCCGAAC reads 3.67; that for ATCTCTAGGTAAAGATAGTTCTGTGAATGCAAAT, 0.285.
Regarding TCTTCTAGATCAATAGAGGTTAAGAAAGTGCGCT, the PBM binding z-score turned out to be 1.94.
TCGAGTAGGTTTGTCGGGGCATTCAGCCAACATA yielded a PBM binding z-score of 0.467.
In the case of GCTTGTACATCAAGGTTAAGAAAGACTAAGCTAA, the PBM binding z-score came to 0.208.
The result for CGAACTAGGTCATCCAGAACAGTGAATACATTGA reads 2.56.
For CGAACTAGGTCAACCAGGACAGTGAATACATTGA, the PBM binding z-score amounted to 4.96.
Sequence ATATGTAGGTTACATCCGGGTCATTCGGGCTATG showed a PBM binding z-score of 3.9.
Turning to TGATATAGGTAAAGGTGAAAGTCGAACGATATGA, the PBM binding z-score is 0.866.
In turn, CAAACTAGGTCAAGGTCATAGTCGGTTTGTGCCA gave a PBM binding z-score of 5.01.
Turning to ATCTCTAGGTAACCAAGTTCAGTCAATGCCGAAC, the PBM binding z-score came to 4.36.
Then CCTCGGAGGACTACAGGAGGTCAGAGCTGCCAGA, with 1.26.
Then AATACAGGGTCATTGTAGGCCAGAGTACGCACAG, with 5.08; and AGTAAAAGTTCAGGACGAGGTAACGTAAAGCACG, with 2.66.
In the case of TCTGCTAGGTCAGTTGGTCAGTTAACGAGCTGCC, the PBM binding z-score came out at 0.0446.
With AGAACGAGGGCACGCTGAGCTGATAGCAGAGTAG, the PBM binding z-score worked out at 0.52.
For the sequence TCAGACAGGTGAAGGTACCTCAGGTACGCAGTCG, the PBM binding z-score was 0.202.
In the case of ATACCAAGGTGGTCGTGAGGTCGTTGATACTAAC, the PBM binding z-score worked out at 2.79.
TCTTGTAGATCAAGCCGGTTAAGAAAGCCTGAGT displayed a PBM binding z-score of 0.32.

The values are drawn from the supplement of paper PMC6555819.
